A number with no mark means an inactive call. Results filed as inconclusive are left out. Entries that show only a call come without a potency. Activity calls are given as the source filed them. Unless noted, calls come from the whole dose curve; as a rule, active = well fitted curve in the direction sought with a large enough effect in the repeat runs; inconclusive = weak or mixed curves; inactive = no such curve, though single readings can be large; an effect the other way counts as inactive or inconclusive.
Legend:
[1] = qHTS assay to identify small molecule agonists of the TGF-beta/Smad signaling pathway (AID 1346859; active = well fitted activation curve with a large enough effect in the signal ratio in the repeat runs, not every such curve was filed as active; the % refers to the signal ratio; note: series mostly up to about 77 µM)
Method in brief: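 Stable Smad binding element-beta-lactamase HEK 293T cells; 5 hr compound exposure at 37 C under 5% CO2; 2 hr room-temperature substrate step; fluorescence excited at 405 nm, collected at 460 nm and 530 nm.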

[2] = molecular target: Thyrotropin-releasing hormone receptor (Homo sapiens) (UniProt P34981); assay: qHTS assay to identify small molecule antagonists of the thyrotropin-releasing hormone receptor (TRHR) signaling pathway (AID 1346877; active = well fitted inhibition curve with a large enough effect in the repeat runs, not every such curve was filed as active; note: series mostly up to about 51 µM)
Thyrotropin-releasing hormone receptor (Homo sapiens), sequence (P34981 whole entry, looked up): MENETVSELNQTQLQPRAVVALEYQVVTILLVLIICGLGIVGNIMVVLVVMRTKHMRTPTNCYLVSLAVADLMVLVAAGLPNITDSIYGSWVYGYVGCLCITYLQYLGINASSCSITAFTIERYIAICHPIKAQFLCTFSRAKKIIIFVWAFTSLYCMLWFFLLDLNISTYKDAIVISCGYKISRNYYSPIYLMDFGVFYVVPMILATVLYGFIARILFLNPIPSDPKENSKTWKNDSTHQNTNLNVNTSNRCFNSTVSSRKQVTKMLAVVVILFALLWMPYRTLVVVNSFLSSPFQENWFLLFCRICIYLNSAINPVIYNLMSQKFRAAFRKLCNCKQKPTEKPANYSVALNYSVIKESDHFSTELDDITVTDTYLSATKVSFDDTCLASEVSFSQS
Method in brief: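 Screening used HEK293 cells engineered with TRHR, with a brief 5 min room-temperature compound exposure preceding addition of TRH to 1 nM. The read-out was kinetic calcium-dye fluorescence, concentration-response from 15 doses in triplicate.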

[3] = molecular target: Thyrotropin-releasing hormone receptor (Homo sapiens) (UniProt P34981); assay: qHTS assay to identify small molecule agonists of the thyrotropin-releasing hormone receptor (TRHR) signaling pathway (AID 1346891; calls by dose curve;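 note: HEK293 cells expressing TRHR with calcium dye readout; series mostly up to about 58 µM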)
Method in brief: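 In 1536-format, 1500 TRHR-Hek293 cells per well grew 18 h, took up calcium dye for 2 h at 37 °C, received compound, and were read kinetically; 15-point titrations, triplicates.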

[4] = Human pregnane X receptor (PXR) small molecule agonists, qHTS cell viability counter screen (AID 1346977); note: nearly all actives have a fitted effect of over 50% in size
Method in brief: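 Readout is CellTiter-Fluor fluorescence from PXR-Luc HepG2 cells. Plated cells rested 5hr, then were treated with compounds for 24hr at 37C and 5% CO2, with reagent present during the last hour.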

[5] = Caspase-3/7 induction in HepG2 cells by small molecules, qHTS assay (AID 1346978); note: nearly all actives have a fitted effect of over 15% in size
Method in brief: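 Wild-type HepG2 cells, 2,000/well, settled 5 hr at 37 C and 5% CO2, then compound-treated for 17 hr; caspase-3/7 activity read by luminescent Caspase-Glo 3/7 after 30 min at room temperature.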

[6] = Caspase-3/7 induction in CHO-K1 cells by small molecules, qHTS cell viability counter screen (AID 1346979); note: nearly all actives have a fitted effect of over 35% in size
Method in brief: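 To flag cytotoxic compounds, treated CHO-K1 wild-type cells were given CellTiter-Fluor at 16hr and read fluorescently after 1hr at 37C; the caspase-3/7 luminescence was measured in these same wells.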

[7] = Caspase-3/7 induction in CHO-K1 cells by small molecules, qHTS assay (AID 1346980); note: nearly all actives have a fitted effect of over 15% in size
Method in brief: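 Wild-type CHO-K1 cells exposed to compounds for 17hr at 37 C, 5% CO2. Caspase-3/7 activity then measured by Caspase-Glo 3/7 luminescence after 30min at room temperature.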

[8] = Caspase-3/7 induction in HepG2 cells by small molecules, qHTS cell viability counter screen (AID 1346981); note: series mostly up to about 92 µM; nearly all actives have a fitted effect of over 30% in size
Method in brief: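 Multiplexed with the caspase-3/7 assay: HepG2 cells, 16 hr compound treatment, CellTiter-Fluor viability detection by fluorescence.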

[9] = molecular target: Nuclear receptor subfamily 1 group I member 2 (Homo sapiens) (UniProt O75469); assay: Human pregnane X receptor (PXR) small molecule agonists, qHTS assay (AID 1346982); note: nearly all actives have a fitted effect of over 35% in size; note: potency is the fitted concentration of half-maximal effect
Nuclear receptor subfamily 1 group I member 2 (Homo sapiens), sequence (O75469 whole entry, looked up): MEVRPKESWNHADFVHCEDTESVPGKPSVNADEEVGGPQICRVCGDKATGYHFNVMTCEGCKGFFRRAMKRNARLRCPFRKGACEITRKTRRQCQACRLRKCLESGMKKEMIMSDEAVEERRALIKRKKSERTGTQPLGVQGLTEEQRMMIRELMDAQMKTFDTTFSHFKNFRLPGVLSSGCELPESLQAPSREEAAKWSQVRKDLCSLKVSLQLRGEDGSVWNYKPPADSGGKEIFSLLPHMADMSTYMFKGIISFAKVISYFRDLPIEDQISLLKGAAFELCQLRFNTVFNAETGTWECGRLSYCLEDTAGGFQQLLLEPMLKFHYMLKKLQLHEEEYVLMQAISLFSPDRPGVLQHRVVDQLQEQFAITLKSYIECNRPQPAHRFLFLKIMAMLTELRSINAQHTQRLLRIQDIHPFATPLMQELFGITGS
Method in brief: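 We seeded PXR-Luc HepG2 cells in assay medium containing 5% charcoal-stripped FBS, added compounds 5 hr later, incubated 24 hr, and read luminescence with ONE-Glo reagent.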

[10] = molecular target: Cytochrome P450 2D6 (Homo sapiens) (UniProt P10635); assay: Cytochrome P450 Family 2 Subfamily D Member 6 (CYP2D6) small molecule antagonists: luciferase reporter qHTS assay (AID 1671196); note: nearly all actives have a fitted effect of over 50% in size; note: potency is the fitted concentration of half-maximal effect
Cytochrome P450 2D6 (Homo sapiens), sequence (P10635 whole entry, looked up): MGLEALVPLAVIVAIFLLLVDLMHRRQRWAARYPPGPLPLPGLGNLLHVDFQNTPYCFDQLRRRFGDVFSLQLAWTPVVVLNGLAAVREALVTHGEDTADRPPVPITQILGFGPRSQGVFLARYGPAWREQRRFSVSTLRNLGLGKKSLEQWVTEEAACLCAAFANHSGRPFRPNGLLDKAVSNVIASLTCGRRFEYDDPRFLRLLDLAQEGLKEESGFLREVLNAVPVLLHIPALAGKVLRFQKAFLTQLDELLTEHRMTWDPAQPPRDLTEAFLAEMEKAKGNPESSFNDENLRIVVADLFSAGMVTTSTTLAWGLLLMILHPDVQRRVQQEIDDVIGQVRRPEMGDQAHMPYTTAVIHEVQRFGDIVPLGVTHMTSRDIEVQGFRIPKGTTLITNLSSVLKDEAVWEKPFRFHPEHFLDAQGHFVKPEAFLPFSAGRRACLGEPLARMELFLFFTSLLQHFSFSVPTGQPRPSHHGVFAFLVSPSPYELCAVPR
Method in brief: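 Luminescence (RLU), read 20 min after detection reagent, indicated CYP2D6 conversion of proluciferin to luciferin during a 1 h NADPH-dependent reaction at room temperature.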

[11] = molecular target: Cytochrome P450 2C19 (Homo sapiens) (UniProt P33261); assay: Cytochrome P450 Family 2 Subfamily C Member 19 (CYP2C19) small molecule antagonists: luciferase reporter qHTS assay (AID 1671197); note: nearly all actives have a fitted effect of over 65% in size; note: potency is the fitted concentration of half-maximal effect
Cytochrome P450 2C19 (Homo sapiens), sequence (P33261 whole entry, looked up): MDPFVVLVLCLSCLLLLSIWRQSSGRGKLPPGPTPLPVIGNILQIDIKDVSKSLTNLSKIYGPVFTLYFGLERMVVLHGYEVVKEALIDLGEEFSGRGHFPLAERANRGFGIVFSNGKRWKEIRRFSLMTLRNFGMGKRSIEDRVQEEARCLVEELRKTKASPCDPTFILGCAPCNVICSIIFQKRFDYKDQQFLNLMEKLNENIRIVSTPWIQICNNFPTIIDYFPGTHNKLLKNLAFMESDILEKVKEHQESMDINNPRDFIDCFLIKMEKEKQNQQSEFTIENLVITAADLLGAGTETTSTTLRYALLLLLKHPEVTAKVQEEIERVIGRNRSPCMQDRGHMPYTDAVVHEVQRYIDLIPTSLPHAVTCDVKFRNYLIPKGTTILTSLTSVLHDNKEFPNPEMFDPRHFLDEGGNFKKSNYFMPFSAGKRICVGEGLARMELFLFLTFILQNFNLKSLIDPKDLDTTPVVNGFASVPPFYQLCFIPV
Method in brief: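 Relative luminescence units recorded 20 min after the detection reagent stopped a 1 h, 37C CYP2C19 reaction on proluciferin substrate, which was started by NADPH regeneration following 10 min room-temperature compound preincubation; ketoconazole positive control.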

[12] = molecular target: Cytochrome P450 2C9 (Homo sapiens) (UniProt P11712); assay: Cytochrome P450 Family 2 Subfamily C Member 9 (CYP2C9) small molecule antagonists: luciferase reporter qHTS assay (AID 1671198); note: nearly all actives have a fitted effect of over 50% in size; note: potency is the fitted concentration of half-maximal effect
Cytochrome P450 2C9 (Homo sapiens), sequence (P11712 whole entry, looked up): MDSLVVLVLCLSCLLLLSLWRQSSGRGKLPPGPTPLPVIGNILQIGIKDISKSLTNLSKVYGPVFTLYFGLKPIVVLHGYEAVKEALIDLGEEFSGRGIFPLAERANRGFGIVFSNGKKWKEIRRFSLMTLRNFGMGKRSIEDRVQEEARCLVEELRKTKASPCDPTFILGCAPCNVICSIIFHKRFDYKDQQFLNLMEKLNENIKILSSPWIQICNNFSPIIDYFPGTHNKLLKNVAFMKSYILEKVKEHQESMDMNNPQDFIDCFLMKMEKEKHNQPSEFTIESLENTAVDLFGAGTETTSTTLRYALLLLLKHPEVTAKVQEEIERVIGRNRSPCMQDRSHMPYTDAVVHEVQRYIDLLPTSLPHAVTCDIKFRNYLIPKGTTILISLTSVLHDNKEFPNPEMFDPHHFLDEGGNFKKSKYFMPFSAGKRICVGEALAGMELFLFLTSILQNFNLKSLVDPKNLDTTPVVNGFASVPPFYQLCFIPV
Method in brief: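 P450-Glo proluciferin substrate with CYP2C9 enzyme; 10 min RT preincubation, then NADPH regeneration 1 h at 37C; luciferin detection reagent 20 min RT, luminescence in relative luminescence units.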

[13] = molecular target: Cytochrome P450 1A2 (Homo sapiens) (UniProt P05177); assay: Cytochrome P450 Family 1 Subfamily A Member 2 (CYP1A2) small molecule antagonists: luciferase reporter qHTS assay (AID 1671199); note: series mostly up to about 120 µM; nearly all actives have a fitted effect of over 50% in size
Cytochrome P450 1A2 (Homo sapiens), sequence (P05177 whole entry, looked up): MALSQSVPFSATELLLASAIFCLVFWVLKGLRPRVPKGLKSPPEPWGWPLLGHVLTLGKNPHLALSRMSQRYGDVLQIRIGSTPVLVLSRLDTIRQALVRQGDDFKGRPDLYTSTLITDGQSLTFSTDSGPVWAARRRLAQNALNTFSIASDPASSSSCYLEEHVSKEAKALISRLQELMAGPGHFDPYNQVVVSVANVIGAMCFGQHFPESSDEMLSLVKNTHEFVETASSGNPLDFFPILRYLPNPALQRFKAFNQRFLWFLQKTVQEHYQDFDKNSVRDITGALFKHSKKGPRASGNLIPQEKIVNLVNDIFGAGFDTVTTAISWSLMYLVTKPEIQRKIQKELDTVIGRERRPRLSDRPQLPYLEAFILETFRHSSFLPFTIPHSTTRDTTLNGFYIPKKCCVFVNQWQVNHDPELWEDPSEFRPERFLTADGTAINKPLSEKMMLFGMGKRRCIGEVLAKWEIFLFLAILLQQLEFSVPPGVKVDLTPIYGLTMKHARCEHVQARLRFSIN
Method in brief: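 CYP1A2 turnover of a luminogenic substrate was quantified after 1 h with NADPH regeneration at room temperature. Furafylline served as positive control.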

[14] = molecular target: Voltage-gated inwardly rectifying potassium channel KCNH2 (Homo sapiens) (UniProt Q12809); assay: Human Ether-a-go-go-Related Gene (hERG) channel small molecule antagonists: fluorescence cell-based qHTS assay (AID 1671200)
Voltage-gated inwardly rectifying potassium channel KCNH2 (Homo sapiens), sequence (Q12809 whole entry, looked up): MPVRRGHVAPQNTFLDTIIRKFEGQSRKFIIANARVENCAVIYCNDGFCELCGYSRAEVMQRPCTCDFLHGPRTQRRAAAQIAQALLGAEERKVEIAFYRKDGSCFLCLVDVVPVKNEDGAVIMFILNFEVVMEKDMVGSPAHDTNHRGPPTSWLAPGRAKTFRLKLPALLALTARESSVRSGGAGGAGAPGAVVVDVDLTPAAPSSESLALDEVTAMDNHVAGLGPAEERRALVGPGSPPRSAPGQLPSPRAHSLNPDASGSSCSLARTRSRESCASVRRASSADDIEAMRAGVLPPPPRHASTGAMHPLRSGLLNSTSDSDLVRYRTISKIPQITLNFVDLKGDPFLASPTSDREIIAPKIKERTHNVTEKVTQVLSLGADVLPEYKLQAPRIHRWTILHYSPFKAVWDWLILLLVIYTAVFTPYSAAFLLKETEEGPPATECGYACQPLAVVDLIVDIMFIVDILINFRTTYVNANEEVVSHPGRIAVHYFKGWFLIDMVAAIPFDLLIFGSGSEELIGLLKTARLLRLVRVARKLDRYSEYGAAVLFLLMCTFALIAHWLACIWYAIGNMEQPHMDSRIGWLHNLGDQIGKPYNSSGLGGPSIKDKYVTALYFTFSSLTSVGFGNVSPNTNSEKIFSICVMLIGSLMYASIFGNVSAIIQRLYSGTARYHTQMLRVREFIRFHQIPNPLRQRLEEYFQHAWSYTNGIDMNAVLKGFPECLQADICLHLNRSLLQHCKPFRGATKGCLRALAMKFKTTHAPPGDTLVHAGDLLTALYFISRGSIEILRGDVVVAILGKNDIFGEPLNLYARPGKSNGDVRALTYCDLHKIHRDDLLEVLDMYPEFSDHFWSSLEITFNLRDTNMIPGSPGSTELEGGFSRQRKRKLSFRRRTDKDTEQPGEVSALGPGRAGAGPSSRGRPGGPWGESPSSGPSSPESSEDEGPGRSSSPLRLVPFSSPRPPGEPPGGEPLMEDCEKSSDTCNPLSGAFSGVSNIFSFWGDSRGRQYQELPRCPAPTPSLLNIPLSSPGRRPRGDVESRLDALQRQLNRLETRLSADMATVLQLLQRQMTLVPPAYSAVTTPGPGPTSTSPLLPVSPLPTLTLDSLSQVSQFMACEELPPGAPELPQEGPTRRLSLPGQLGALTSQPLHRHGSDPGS
Method in brief: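 Measured: Tl+ flux via fluorescence (480/540 nm) in hERG-expressing U2OS cells after 1 h dye loading at room temperature.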

[15] = molecular target: Cytochrome P450 3A4 (Homo sapiens) (UniProt P08684); assay: Cytochrome P450 Family 3 Subfamily A Member 4 (CYP3A4) small molecule antagonists: luciferase reporter qHTS assay (AID 1671201); note: nearly all actives have a fitted effect of over 50% in size; note: potency is the fitted concentration of half-maximal effect
Cytochrome P450 3A4 (Homo sapiens), sequence (P08684 whole entry, looked up): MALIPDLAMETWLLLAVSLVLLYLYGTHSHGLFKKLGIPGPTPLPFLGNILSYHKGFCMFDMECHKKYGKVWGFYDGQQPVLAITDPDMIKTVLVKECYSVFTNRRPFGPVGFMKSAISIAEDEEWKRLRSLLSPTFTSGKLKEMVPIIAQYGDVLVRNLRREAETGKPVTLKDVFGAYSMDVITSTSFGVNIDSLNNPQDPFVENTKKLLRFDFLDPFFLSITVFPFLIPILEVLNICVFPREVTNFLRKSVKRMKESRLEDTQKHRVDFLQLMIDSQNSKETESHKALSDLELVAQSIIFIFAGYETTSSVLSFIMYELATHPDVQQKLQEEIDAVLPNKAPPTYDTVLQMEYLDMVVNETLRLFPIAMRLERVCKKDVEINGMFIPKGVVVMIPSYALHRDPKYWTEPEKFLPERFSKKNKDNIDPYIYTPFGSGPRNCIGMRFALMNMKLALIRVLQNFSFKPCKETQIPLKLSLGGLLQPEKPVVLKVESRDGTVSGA
Method in brief: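 Setup: enzyme-substrate mix, compound pin transfer, 10 min RT. Reaction: NADPH regeneration solution, 1 h RT. Readout: detection reagent stops turnover, luminescence measured after 20 min, expressed in relative luminescence units.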

[16] = molecular target: Nuclear receptor subfamily 1 group I member 2 (Rattus norvegicus) (UniProt Q9R1A7); assay: Rat pregnane X receptor (rPXR) activation by small molecules, qHTS assay (AID 1346983); conditions: rPXR luciferase reporter cells, One-Glo luminescence, 24 h; hits give high values; note: nearly all actives have a fitted effect of over 20% in size
Nuclear receptor subfamily 1 group I member 2 (Rattus norvegicus), sequence (Q9R1A7 whole entry, looked up): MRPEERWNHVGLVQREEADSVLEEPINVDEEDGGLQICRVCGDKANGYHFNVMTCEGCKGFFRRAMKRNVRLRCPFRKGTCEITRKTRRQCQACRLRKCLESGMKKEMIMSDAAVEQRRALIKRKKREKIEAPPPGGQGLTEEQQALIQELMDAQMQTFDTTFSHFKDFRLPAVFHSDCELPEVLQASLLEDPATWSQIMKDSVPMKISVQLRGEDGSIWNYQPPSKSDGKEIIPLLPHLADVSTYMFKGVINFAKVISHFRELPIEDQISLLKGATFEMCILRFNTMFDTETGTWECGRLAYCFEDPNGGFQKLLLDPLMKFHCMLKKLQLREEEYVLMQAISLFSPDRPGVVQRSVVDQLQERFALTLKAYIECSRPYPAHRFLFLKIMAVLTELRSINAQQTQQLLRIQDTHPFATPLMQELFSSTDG
Method in brief: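 Cell-based rPXR activation assay: rPXR cells, 2,000 per well, rested 5hr at 37 C, then exposed to compounds in DMSO for 24 hr at 37 C. Luciferase activity read by One-Glo luminescence after 30 min at room temperature.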

[17] = molecular target: Nuclear receptor subfamily 1 group I member 2 (Homo sapiens) (UniProt O75469); assay: CYP3A4 induction through human pregnane X receptor (PXR) by small molecules, qHTS assay (AID 1346984); note: nearly all actives have a fitted effect of over 40% in size
Method in brief: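 qHTS, concentration-response format: HepG2 DPX-2 line, PXR/CYP3A4-luc. Exposure 24 h, 37C. Substrate Luciferin-IPA 3uM final, 3 h. Detection One-Glo, 30 min RT.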

[18] = molecular target: Nuclear receptor subfamily 1 group I member 2 (Homo sapiens) (UniProt O75469); assay: Human pregnane X receptor (PXR) activation by small molecules, qHTS assay (AID 1346985); note: nearly all actives have a fitted effect of over 40% in size
Method in brief: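 DPX-2 cells (HepG2 co-transfected with a PXR response element and a CYP3A4-promoter luciferase construct) were seeded at 2,000 per well, rested 5 hr at 37C, then exposed to DMSO-dissolved compounds for 24 hr. Activation was read as luciferase luminescence.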

Row | SMILES | outcome [1] | outcome [2] | outcome [3] | outcome [4] | outcome [5] | Potency [6] | outcome [7] | outcome [8] | Potency [9] | Potency [10] | Potency [11] | Potency [12] | Potency [13] | Potency [14] | Potency [15] | max activation [16] [%] | Potency [17] | Potency [18]
1 | CCCCOC(=O)[C@H](C)O | inactive | inactive | inactive | inactive | inactive | inactive | inactive | inactive | inactive | inactive | inactive | inactive | inactive | inactive | inactive | – | – | –
2 | COS(=O)(=O)O | inactive | inactive | inactive | inactive | inactive | inactive | inactive | inactive | inactive | inactive | inactive | inactive | – | inactive | inactive | – | – | –
3 | COc1ccc2c(c1)c1c3n2CCN(C)C3=NCC1 | inactive | inactive | inactive | inactive | inactive | inactive | inactive | inactive | inactive | 15.5 µM (active) | inactive | inactive | – | inactive | inactive | 5.26 | inactive | inactive
4 | Nc1nnnn1-c1ccccc1 | inactive | inactive | inactive | inactive | inactive | inactive | inactive | inactive | inactive | inactive | inactive | inactive | – | inactive | inactive | – | – | –
5 | CC(C)(C)NC[C@H](O)COc1cccc2c1CCCC2=O | inactive | inactive | inactive | inactive | inactive | inactive | inactive | inactive | inactive | – | inactive | inactive | inactive | inactive | inactive | 0.088 | inactive | inactive
6 | Cc1ccc(C)c([N+](=O)[O-])c1 | inactive | inactive | inactive | inactive | inactive | inactive | inactive | inactive | inactive | inactive | inactive | inactive | inactive | inactive | inactive | – | – | –
7 | CCC(=O)Oc1ccc2c(c1)CC[C@@H]1[C@@H]2CC[C@@]2(C)[C@H]1C[C@@H](OC(=O)CC)[C@@H]2OC(=O)CC | inactive | inactive | inactive | inactive | inactive | inactive | inactive | inactive | inactive | inactive | 27.5 µM (active) | 24.5 µM (active) | inactive | inactive | inactive | – | – | –
8 | O=C(O)CONC(=O)c1ccccc1 | inactive | inactive | inactive | inactive | inactive | inactive | inactive | inactive | inactive | inactive | inactive | inactive | inactive | inactive | inactive | – | – | –
9 | CC(C)C1OCCN1CCOC(=O)NCCCCCCNC(=O)OCCN1CCOC1C(C)C (centres undefined) | inactive | inactive | inactive | inactive | inactive | inactive | inactive | inactive | 34.4 µM (active) | 63.3 µM (active) | 35.6 µM (active) | inactive | inactive | inactive | 10 µM (active) | – | – | –
10 | N#Cc1ccccc1O | inactive | inactive | inactive | inactive | inactive | inactive | inactive | inactive | inactive | inactive | inactive | inactive | inactive | inactive | inactive | – | – | –
11 | Cc1c(NC(=O)c2cccnc2)c(=O)n(-c2ccccc2)n1C | inactive | inactive | inactive | inactive | inactive | inactive | inactive | inactive | inactive | inactive | – | inactive | inactive | inactive | inactive | -1.68 | inactive | inactive
12 | CC(=O)C(C)O (centres undefined) | inactive | inactive | inactive | inactive | inactive | inactive | inactive | inactive | inactive | inactive | inactive | inactive | inactive | inactive | inactive | – | – | –
13 | CC(C)c1ccc(C=O)cc1 | inactive | inactive | inactive | inactive | inactive | inactive | inactive | inactive | inactive | inactive | inactive | inactive | inactive | inactive | inactive | – | – | –
14 | Cc1ncc([N+](=O)[O-])n1CC(C)O (centres undefined) | inactive | inactive | inactive | inactive | inactive | inactive | inactive | inactive | inactive | inactive | – | inactive | inactive | inactive | inactive | -2.68 | inactive | –
15 | N#Cc1cscn1 | inactive | inactive | inactive | inactive | inactive | inactive | inactive | inactive | inactive | inactive | inactive | inactive | inactive | inactive | inactive | – | – | –
16 | Cc1ccc(C(=O)O)cc1[N+](=O)[O-] | inactive | inactive | inactive | inactive | inactive | inactive | inactive | inactive | inactive | inactive | inactive | inactive | – | inactive | inactive | – | – | –
